About 83,000 compounds went through this panel and 20% of them were active in at least one assay; those are over-represented in the sample as a whole.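 For each line, cells grew in 96-well plates with the test compound present at a single concentration for 48 hours.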 Values without a mark were called inactive. Calls of active or inactive are those of the source. Rule for the calls: active = growth percent below 10; inactive = the rest.

This experiment deals with NCI-H23 lung. Description: NCI-60 one-dose screen, 48 h (100 = growth as untreated, 0 = no growth, -100 = all killed). The settings on record: 10 µM unless noted.
As for `COc1ccc(/C=N/Nc2cc(=O)[nH]c3ccc(Cl)cc23)cc1`, the growth is 20.2%.
For `CCCCCCN(CCCCCC)c1ccc(/C=C2/SC(=O)NC2=O)c(C)c1` the value was 76.5%; for `CC(=O)Oc1ccccc1C(=O)N=C1[Se]CCCN1C(=O)c1ccccc1OC(C)=O`, 6.41% (active).
As for `CC(C)OC(=O)Nc1ccc(-c2nc(-c3cccc(OCCN4CCOCC4)c3)c(-c3ccnc(Br)c3)[nH]2)cc1`, the growth was 33%.
For `Cc1cc2nc3ccc(N=Nc4ccc(N(C)C)cc4)cc3n(-c3ccccc3)c-2cc1=N` the value was -45.8% (active); for `CCCCn1c(-c2ccc(-c3nc(-c4ccc(Cl)cc4)no3)cc2)nc(-c2ccccc2)c1-c1ccccc1`, 68.2%; for `Oc1c(I)cc(I)cc1CNCCCN(Cc1ccccn1)Cc1ccccn1`, -37% (active).
With `C/C(=N/NC(N)=S)c1sc(Nc2cccc(Cl)c2)nc1C`, the growth is 89.4%.
Turning to `Cc1nn(-c2ccccc2)c2c1N=c1s/c(=C\c3ccc(C(F)(F)F)cc3)c(=O)n1CN2`, the growth is 51.1%.
To `O=C(O)CCC(=O)Nc1nnc(-c2ccccc2)s1` belongs 99.7%; to `Oc1ccc(Cl)cc1Cc1cc(Cl)cc(Cl)c1O`, 9.44% (active); to `O=c1c2cccc(Cl)c2sc2c(NCCCNCCO)nc3ccccc3c12`, 52.4%.
Take `COc1cc(C2CC(c3cccc(Br)c3)=NN2C(C)=O)cc(OC)c1OC` (stereo not drawn): the growth is 24.8%.
For `COc1ccc(-c2nc(NN)c3c(C)nn(-c4ccc(F)cc4)c3n2)cc1` the value was 66.9%; for `CCOC(=O)NCCc1ccccc1`, 101%.
To `COc1ccccc1/C=C1\Oc2cc(OCCN3CCC(Cc4ccccc4)CC3)ccc2C1=O` belongs 93.9%.
For `O=C(COc1ccc(/C=C2\Cc3ccc(Cl)cc3C2=O)cc1)Nc1nc2ccccc2s1` the value was 95.5%; for `CCc1cccc2c3c(sc12)C(c1ccc(F)cc1)C(C#N)=C(N)O3` (stereo not drawn), 33.6%.
`Cc1ccc(C(=O)N/N=C/c2cccc([N+](=O)[O-])c2)cn1`: the growth is 101%.
For `CCOC(=O)C1=C(N)Oc2c(sc3c(C)cccc23)C1c1ccc(Cl)cc1` (stereo not drawn) the value was 28.2%; for `COc1ccc(-n2c(N)c(-c3nc4ccccc4[nH]3)cc(C#N)c2=O)cc1`, 86.8%.
For `Cc1cc2nc3cc(C)c(N)cc3[n+](-c3ccccc3)c2cc1N` the value was 39.8%.
Regarding `COc1c(N2CC3CCCN(C(C)=O)C3C2)c(F)cc2c(=O)c(C(=O)N[C@H]3C(O)[C@@H](O)C(CO)O[C@H]3O)cn(C3CC3)c12` (stereo partly drawn), the growth is 105%.
For the compound `COc1ccc(C2CC(c3ccc(Nc4nc(Nc5ccc(F)cc5)nc(Nc5ccc(Cl)cc5)n4)cc3)=NN2C(C)=O)cc1` (stereo not drawn), the growth is 91.8%.
On to `O=c1[nH][n+](-c2ccc(Br)cc2)no1`, for which the growth was 88.8%.
On to `O=C(CSc1nccc(Nc2ccc(S(=O)(=O)Nc3nccs3)cc2)n1)c1ccc(C(F)(F)F)cc1`, for which the growth is 88.1%.
Turning to `COc1cc(C2CC(c3ccc(N(C)C)cc3)=NN2C(C)=O)cc(OC)c1OC` (stereo not drawn), the growth is 31.2%.
`COc1ccc2c(c1)c(-c1ccc(-c3cn(C)c4ccc(OC)cc34)o1)cn2C`: the growth is 67.3%.
Regarding `COc1ccc(CN2c3ccccc3CCc3ccccc32)cc1F`, the growth is 38.7%.
For `CC(=O)N1N=C(c2ccc(Nc3nc(Nc4ccc(F)cc4)nc(Nc4ccc(Cl)cc4)n3)cc2)CC1c1ccc(Cl)cc1` (stereo not drawn) the value was 84.6%; for `COc1ccc(OC)c(/C=C/c2nnc(Nc3ccccc3)o2)c1`, 97.3%.
For `COc1cc2cc(Oc3ccc(NC(=O)Nc4ccc(Cl)c(C(F)(F)F)c4)cc3)c(C)nc2cc1OCCN1CCOCC1` the value was 10.5%.
As for `CCOC(=O)C1=C(N)Oc2c(sc3c(C)cccc23)C1c1ccc(F)cc1` (stereo not drawn), the growth was 20.1%.
To `NCCCNc1nc2ccccc2c2c(=O)c3cccc(F)c3sc12` belongs 50.5%.
For `CCc1ccc(Oc2c(-c3ccc(OCc4ccc(Cl)cc4)cc3O)n[nH]c2C(F)(F)F)cc1` the value was 3.59% (active).
For `COc1ccc2sc3c(NCCCNCCO)nc4ccccc4c3c(=O)c2c1` the value was 63.6%.
For `COc1nc2ccccc2cc1-c1nc2c(cnn2-c2ccc(Br)cc2)c(=O)[nH]1`, the growth was 25.2%.
Take `Cc1oc2nc[nH]c(=O)c2c1C(=O)/C=C/c1ccc(Br)cc1`: the growth is -11.2% (active).
